Experimental findings from the supplement of paper PMC10503962 are described below.

This experiment concerns Trichuris muris adult worms. Kind of experiment: mean motility score (Paragon pixel variance) of adult worms (arbitrary units); higher = more motile worms, i.e. less anthelmintic effect; extreme values may be limits of the assay. Particulars: 100 µM; 24 h. In a few lines: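 Each drug was tested with three worms in three wells, run over three separate occasions and vehicle and positive controls included. The worms were single adult Trichuris muris from infected NOD SCID mice, held for 24 h at 37°C and 5% CO2 in 100 μL RPMI-1640 with antibiotics and drug at 100 μM (1% v/v DMSO) in 96-well plates. Motility score was derived by Paragon pixel-variance analysis of films from an automated phenotyping platform and averaged over replicate wells.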
On to `CCCCCCCCCCCCCCCCOP(=O)([O-])OCC[N+](C)(C)C` [miltefosine], for which the mean motility score amounted to 2810.

In the case of `N[C@@H](CC(=O)O)C(=O)O` [aspartic acid], the mean motility score is 3610.

The compound `COc1c2occc2cc2ccc(=O)oc12` [methoxsalen] yielded a mean motility score of 4190.

Turning to `COc1cc2c(Nc3ccc(Br)cc3F)ncnc2cc1OCC1CCN(C)CC1` [vandetanib], the mean motility score amounted to 0.

In the case of `C#C[C@]1(O)CC[C@H]2[C@@H]3CCc4cc(O)ccc4[C@H]3CC[C@@]21C` [ethinyl estradiol], the mean motility score is 3320.

In turn, `CCCCOc1ccc(OCCCN2CCOCC2)cc1.Cl` [pramoxine hydrochloride] gave a mean motility score of 1260.

On to `COC1=C(OC)C(=O)C(CCCCCCCCCCO)=C(C)C1=O` [idebenone], for which the mean motility score is 1370.

As to `COc1cc2c(Oc3ccc4[nH]c(C)cc4c3F)ncnc2cc1OCCCN1CCCC1` [cediranib], the mean motility score amounted to 0.

Consider `CCCCC/C=C\C/C=C\C/C=C\CCCCC(=O)O` [gamolenic acid], for which the mean motility score came to 2970.

In the case of `CC(C)C(=O)Nc1ccc([N+](=O)[O-])c(C(F)(F)F)c1` [flutamide], the mean motility score was 113.

Compound `CC(=O)OCC(=O)[C@@]1(O)CC[C@H]2[C@@H]3CCC4=CC(=O)CC[C@]4(C)[C@H]3[C@@H](O)C[C@@]21C` [hydrocortisone acetate] returned a mean motility score of 3080.

In turn, `CN(C)C(=O)C(CCN1CCC(O)(c2ccc(Cl)cc2)CC1)(c1ccccc1)c1ccccc1` [loperamide] came in with a mean motility score of 0.

The compound `CC[N+](CC)(CCNC(=O)C(=O)NCC[N+](CC)(CC)Cc1ccccc1Cl)Cc1ccccc1Cl` [ambenonium] had a mean motility score of 3180.

Regarding `CN1CCN(CC/C=C2/c3ccccc3Sc3ccc(S(=O)(=O)N(C)C)cc32)CC1` [thiothixene], the mean motility score came to 1030.

`Cc1ccc(-c2ncc(Cl)cc2-c2ccc(S(C)(=O)=O)cc2)cn1` [etoricoxib] registered a mean motility score of 3660.

`O=C(O)COC(=O)Cc1ccccc1Nc1c(Cl)cccc1Cl` [aceclofenac] displayed a mean motility score of 972.

`COc1ccccc1N1CCN(CCCNc2cc(=O)n(C)c(=O)n2C)CC1` [urapidil] had a mean motility score of 2810.

Regarding `OCC(O)CO` [glycerin], the mean motility score was found to be 3460.

Compound `COC(=O)C1=C(C)NC(C)=C(C(=O)OC)C1c1ccccc1[N+](=O)[O-]` [nifedipine] registered a mean motility score of 1260.

`O=C1c2cccc(O)c2C(=O)c2c(O)cccc21` [danthron] had a mean motility score of 2660.

Take `NNc1nncc2ccccc12` [hydralazine]: the mean motility score amounted to 1960.

`O=C1NC(=O)C(c2ccccc2)(c2ccccc2)N1` [phenytoin]: the mean motility score is 2510.

The compound `COc1ccc(C(Cl)=C(c2ccc(OC)cc2)c2ccc(OC)cc2)cc1` [chlorotrianisene] yielded a mean motility score of 2530.

Consider `CCC(NC(C)C)C(O)c1ccc(O)c2nc(O)ccc12.Cl` (centres undefined) [procaterol hydrochloride], for which the mean motility score was 2060.
